Hit rate of the full screen: of about 51,000 compounds, about 600 (1.2%) were called active. About 2% were inconclusive and are not listed. Cut-off read from the data, not from the text of the source: active = potency below about 11 µM; inconclusive = mostly about 12 µM to 25 µM; inactive = weaker than that;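 the screen sought inhibitors and activators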. The sample as a whole holds a higher share of actives than the screen did.
The compounds below were run on pyruvate kinase (Bacillus stearothermophilus) (assay: Pyruvate Kinase). Conditions: purified pyruvate kinase, luminescence ATP production; ribose 5-phosphate activator present at AC10.
Protocol: Pyruvate kinase (partially purified from Bacillus stearothermophilus) was assayed for its ability to generate ATP from ADP using phosphoenolpyruvate (PEP) as a substrate. ATP generation was detected in a coupled reaction by luciferase-mediated luminescence, an ATP-dependent process. Pyruvate kinase substrates, PEP and ADP, were present in the assay at Km and […]-fold below Km respectively. The enzyme was assayed at an intermediate level of activity to screen for inhibitors and activators. In addition, ribose 5 phosphate, a positive modulator of pyruvate kinase, was included in the assay at AC10 in order to identify possible potentiators.
NCGC Assay Protocol Summary:
Three uL of substrate mix (final concentration, 50 mM imidazole pH 7.2, 50 mM KCl, 7 mM MgCl2, 2 mM PEP, 0.1 mM ADP, 0.7 nM ribose 5 phosphate, 0.01% Tween 20, 0.05% BSA) was dispensed into 1536 well plates. 23 nL of compound were delivered by a pin tool and 1 uL of enzyme mix (final concentration, 10 nM pyruvate kinase, 50 mM imidazole pH 7.2, 0.05% BSA) was added. After centrifugation at 1000 rpm for less than a minute, plates were incubated at room temperature for 2 hours. Three uL of detection and kinase stop mix (PKLight, Cambrex) was added, the plates centrifuged, and luminescence read by a ViewLux (Perkin Elmer) at 5 second exposure/plate. Data were normalized to the controls for AC100 stimulation (5 uM ribose 5 phosphate) and to AC100 inhibition (110 uM luteolin).
With `O=C(CN1CCN(C(=O)c2cccc(F)c2)CC1)Nc1ccccc1F` the Potency was > 57 µM (inactive).
For `Brc1cccc(-c2nnc3n2CCC3)c1`, the Potency was > 57 µM (inactive).
In the case of `CN1CCN(c2ccc(NC(=O)COc3ccc(Cl)cc3Cl)cc2)CC1`, the Potency is reported as > 57 µM (inactive).
In the case of `COc1ccc2nc(N3CCCC(O)C3)c(C#N)cc2c1` (stereo not given), the Potency is reported as 41.4 µM (inactive).
For `CCN(CC)C(=O)CSc1nnc(-c2ccc(S(=O)(=O)NCc3ccccc3Cl)cc2)o1`, the Potency was > 57 µM (inactive).
With `CC1Cn2c(nnc2-c2cccs2)S1` (stereo not given) the Potency was > 57 µM (inactive).
With `Cc1cc(C)c2c(n1)nn1c(N3CCOCC3)cc(C)nc21` the Potency was > 57 µM (inactive).
For `CC(C(=O)N1CCOCC1)N1c2cccc3cccc(c23)S1(=O)=O` (stereo not given), the Potency was 1.8 µM (active).
`Fc1ccccc1OCCCCn1cncn1` was tested, and the Potency was > 57 µM (inactive).
`O=C(Oc1ccc(-c2nc(-c3ccccn3)no2)cc1)c1ccccc1` was tested, and the Potency was 6.85 µM (active).
In the case of `O=C(CN1C(=O)COc2ccccc21)NCCN1CCc2ccccc2C1`, the Potency is reported as > 57 µM (inactive).
In the case of `CC(C)OC(=O)c1cc(NC(=O)C2C3CCC(O3)C2C(=O)O)cc(C(=O)OC(C)C)c1` (stereo not given), the Potency is reported as 6.13 µM (active).
In the case of `O=C(O)CSCc1nc2ccccc2s1`, the Potency is reported as > 57 µM (inactive).
`Cc1c(C(=O)CN2CCOCC2)[nH]c2ccccc12` was tested, and the Potency was > 57 µM (inactive).
`Cc1nn(CC(=O)Nc2ccc3c(c2)nc(CN2CCCCC2)n3C)c(=O)c2ccccc12` was tested, and the Potency was > 57 µM (inactive).
With `Cc1cc(=O)oc(C)c1C(=O)Nc1cnc2ccccc2c1` the Potency was > 57 µM (inactive).
In the case of `O=C1CC(Cc2ccccc2)C(=O)N1c1ccc(Cl)cn1` (stereo not given), the Potency is reported as > 57 µM (inactive).
For `CCCCNc1nc2ccccc2nc1NS(=O)(=O)c1cccs1`, the Potency was > 57 µM (inactive).
With `COc1c(F)c(F)c(-c2csc(N)n2)c(F)c1F` the Potency was > 57 µM (inactive).
With `Cc1nn2c3cc(N4CCOCC4)ccc3nc2c2ccccc12` the Potency was 2.65 µM (active).
`Cc1ccc(C(=O)NCC2CCCO2)o1` (stereo not given) was tested, and the Potency was > 57 µM (inactive).
For `COCCn1c(-c2ccc(OC)c(OC)c2)nc2ccccc21`, the Potency was > 57 µM (inactive).
In the case of `CN(c1nc2ccccc2n2c(-c3ccco3)nnc12)S(=O)(=O)c1ccccc1`, the Potency is reported as > 57 µM (inactive).
For `Cc1nc(-c2ccc(NC(=O)c3cccs3)cc2)cs1`, the Potency was 2.04 µM (active).
With `Cc1cc(NC(=O)CSc2nnc(-c3ccc(Cl)s3)o2)no1` the Potency was > 57 µM (inactive).
`CNC(=O)CSc1nnc(CCc2ccccc2)n1-c1ccccc1` was tested, and the Potency was > 57 µM (inactive).
`O=c1c(F)cn(C2CCCO2)c(=O)n1Cc1ccccc1Cl` (stereo not given) was tested, and the Potency was > 25.6 µM (inactive).
With `CCC(=O)N(Cc1cc2cc(OC)ccc2[nH]c1=O)c1ccccc1C` the Potency was > 57 µM (inactive).
`COc1ccc2oc(=O)c(C(=O)O)cc2c1` was tested, and the Potency was > 57 µM (inactive).
For `CN(C(=O)CSc1nnnn1-c1ccccc1)C1CCCCC1`, the Potency was > 57 µM (inactive).
For `CC(C)(C)NC(=O)NC(=O)COC(=O)Cn1c(C(F)(F)F)nc2ccccc21`, the Potency was > 57 µM (inactive).
In the case of `N#Cc1c2c(c(-c3ccccc3)[nH]c1=O)CCCC2`, the Potency is reported as > 25.6 µM (inactive).
In the case of `O=c1oc2cc(O)ccc2cc1-c1ccc(F)cc1`, the Potency is reported as > 57 µM (inactive).
For `COC(=O)c1ccccc1NC(=O)c1ccccc1NS(C)(=O)=O`, the Potency was > 57 µM (inactive).
`CC(C)OC(=O)C(C#N)c1nc2ccccc2nc1N1CCN(Cc2ccc3c(c2)OCO3)CC1` (stereo not given) was tested, and the Potency was > 25.6 µM (inactive).
For `COc1cccc(N2CC(C(=O)Nc3c(C)cccc3C)CC2=O)c1` (stereo not given), the Potency was > 57 µM (inactive).
With `CCc1ccccc1NC(=O)CSc1nnc([C@@H](NC(=O)OC(C)(C)C)C(C)CC)o1` (stereo not given in full) the Potency was > 57 µM (inactive).
In the case of `CSc1ccc(Cl)c(C(=O)OCC(=O)N2CC(C)OC(C)C2)c1` (stereo not given), the Potency is reported as > 57 µM (inactive).
With `CCCn1c(C(O)c2cc(OC)ccc2OC)nc2ccccc21` (stereo not given) the Potency was > 57 µM (inactive).
`COC(=O)c1ccc(Oc2nc(NC(C)C)nc(SC)n2)cc1` was tested, and the Potency was > 57 µM (inactive).
With `c1coc(-c2nc3nc4ccccc4n3nc2-c2ccco2)c1` the Potency was > 57 µM (inactive).
With `COc1ccccc1C(=O)Oc1ccc(N2C(=O)CCC2=O)cc1` the Potency was > 57 µM (inactive).
With `O=C1Nc2c(Br)cc(Br)cc2C1(O)N1CCOCC1` (stereo not given) the Potency was 8.12 µM (active).
In the case of `CCCC(=O)Nc1cccc(-c2cn3ccsc3n2)c1`, the Potency is reported as 49.6 µM (inactive).
In the case of `CCCC(=O)N1CCc2[nH]c3ccccc3c2C1`, the Potency is reported as > 25.6 µM (inactive).
With `CCOC(=O)C1CCN(C(=O)c2oc3ccc(S(=O)(=O)N4CCCCCC4)cc3c2C)CC1` the Potency was > 57 µM (inactive).
With `Cc1ccc2c(C(=O)CN3CCCC3)c(C)[nH]c2c1` the Potency was > 11.4 µM (inactive).
In the case of `Cc1cc(C)c2nc(SCCC#N)nc(C)c2c1`, the Potency is reported as 48.9 µM (inactive).
In the case of `CCN(CC)CCCN1C(=O)C(=O)/C(=C(/O)c2c(C)nc3ccccn23)C1c1ccc(C)o1` (stereo not given), the Potency is reported as > 57 µM (inactive).
`O=C(CSc1nnc(-c2cccs2)n1-c1ccccc1)N1CCN(C(=O)c2ccco2)CC1` was tested, and the Potency was > 57 µM (inactive).
In the case of `Cn1c(-c2ccco2)nc2cc3ccccc3cc21`, the Potency is reported as 0.493 µM (active).
For `Cc1cc(C)c(C#N)c(SCc2ccccc2C(=O)O)n1`, the Potency was > 57 µM (inactive).
For `CCCCOc1ccc(C(C)(O)CCN2CCOCC2)cc1` (stereo not given), the Potency was > 57 µM (inactive).
`Cc1cc(C)n(C(=O)c2ccc(C)c(S(=O)(=O)N3CCOCC3)c2)n1` was tested, and the Potency was > 57 µM (inactive).
For `CCn1c(CSc2nncn2-c2ccc(OC)cc2)nc2cc(S(=O)(=O)N(C)C)ccc21`, the Potency was > 57 µM (inactive).
With `CCN(CC)c1ccc2oc(=O)c(C)nc2c1` the Potency was > 57 µM (inactive).
In the case of `CC(C(=O)O)N1C(=O)c2cccc3cccc1c23` (stereo not given), the Potency is reported as 36.6 µM (inactive).
With `Cc1cccc(-c2noc(-c3ccc(F)cc3)n2)c1` the Potency was 10.4 µM (active).
`CCc1cc2c(=O)c(-c3ccon3)c(N)oc2cc1OC` was tested, and the Potency was 4.26 µM (active).
In the case of `COc1ccc(-c2nc(-c3ccccc3)no2)c(OC)c1`, the Potency is reported as 0.55 µM (active).
With `CCN(CC)S(=O)(=O)c1cccc(C(=O)NCC(=O)OCC(=O)NCc2ccccc2)c1` the Potency was > 57 µM (inactive).
In the case of `COc1ccc2nc(NC(=O)c3ccc(Br)s3)sc2c1`, the Potency is reported as > 11.4 µM (inactive).
`O=S(=O)(N1CCOCC1)N1CCN(c2ccccc2F)CC1` was tested, and the Potency was > 57 µM (inactive).
`Cc1ccc2nc(-c3ccc(SCC(=O)Nc4cc(C)on4)nc3)[nH]c2c1` was tested, and the Potency was 2.74 µM (active).
`COc1ccc(-c2cc3n(n2)CCc2nc4ccccc4n2-3)cc1` was tested, and the Potency was 1.66 µM (active).
`CC1CCCN(C(=O)Cn2c(=O)oc3ccccc32)C1` (stereo not given) was tested, and the Potency was > 57 µM (inactive).
`Cc1nc(NCc2ccccc2)c(C(N)=O)c2c1COC(C)(C)C2` was tested, and the Potency was > 25.6 µM (inactive).
`Cc1nc(SCC(=O)Nc2cc(C)on2)c2c(C)c(C)sc2n1` was tested, and the Potency was > 57 µM (inactive).
For `CCC(C)NC(=O)N[C@@H](CCSC)C(=O)O` (stereo not given in full), the Potency was > 57 µM (inactive).
In the case of `O=C(NCc1cn2ccsc2n1)Nc1ccc(Cl)cc1`, the Potency is reported as > 57 µM (inactive).
For `Fc1ccc2[nH]c3c(N4CCN(Cc5ccc6c(c5)OCO6)CC4)ncnc3c2c1`, the Potency was > 25.6 µM (inactive).
With `c1ccc(-n2ncc3c2ncn2c(C4CCCCC4)nnc32)cc1` the Potency was > 57 µM (inactive).
`Cc1nnc(NC2=NCCCCC2)o1` was tested, and the Potency was > 57 µM (inactive).
With `CCC12CN3CC(CC)(CN(C1)C31C(=O)N(C)c3ccc(C)cc31)C2=O` (stereo not given) the Potency was > 57 µM (inactive).
In the case of `Cn1c(=O)n(CCc2ccccc2)c(=O)c2c1nc1n2CCCN1c1ccccc1`, the Potency is reported as > 57 µM (inactive).
`CCOC(=O)CSC1=C(C#N)C(c2ccco2)C(C(=O)OCc2ccccc2)=C(C)N1` (stereo not given) was tested, and the Potency was > 57 µM (inactive).
`CN(C)c1nc(N)nc(CSc2nnnn2-c2cccc3ccccc23)n1` was tested, and the Potency was 1.57 µM (active).
`c1ccc(-c2oc3ncnc(N4CCOCC4)c3c2-c2ccccc2)cc1` was tested, and the Potency was > 57 µM (inactive).
In the case of `Cc1noc(C)c1C(=O)OCC(=O)/C=C1\N(C)c2ccccc2C1(C)C`, the Potency is reported as > 57 µM (inactive).
For `Cc1ccc2nc(NCCCNC(=O)c3cnccn3)c(C#N)cc2c1`, the Potency was > 57 µM (inactive).
With `Cc1cc(C)c2c(c1)cc(C)c1nnc(SCC(=O)Nc3cc(C)on3)n12` the Potency was > 57 µM (inactive).
With `O=C(NCc1ccco1)c1ccc(CS(=O)(=O)Cc2ccc(F)cc2)o1` the Potency was > 57 µM (inactive).
For `N#CCCN(CCC#N)c1nnc(-c2ccccc2)s1`, the Potency was > 25.6 µM (inactive).
For `CC(=O)c1cc2c(cc1N)OCO2`, the Potency was > 57 µM (inactive).
`C=CCn1c(COc2ccccc2)nnc1SCC(=O)NCC(=O)OCC` was tested, and the Potency was > 57 µM (inactive).
In the case of `CCOC(=O)c1cc2c(n(-c3ccc(C)cc3)c1=O)CCCC2=O`, the Potency is reported as > 57 µM (inactive).
With `COc1ccc(OC)c(N=Cc2c(O)[nH]c3ccccc23)c1` the Potency was > 57 µM (inactive).
For `C=CCN(CC=C)C(=O)CN1C(=O)c2ccccc2C1=O`, the Potency was > 57 µM (inactive).
`Cn1c(=O)c2c(n(Cc3ccccc3)c1=O)NC(=O)C2CC(=O)N1CCc2ccccc2C1` (stereo not given) was tested, and the Potency was > 57 µM (inactive).
`CCN1CCN(C(=O)c2ccccc2N(C)S(=O)(=O)c2ccc(C)cc2)CC1` was tested, and the Potency was > 57 µM (inactive).
In the case of `CCCCC(=O)N(c1ccc(OC)cc1)C1C=CS(=O)(=O)C1` (stereo not given), the Potency is reported as > 57 µM (inactive).
`O=C(NCc1ccccc1)C1C(=O)N(Cc2ccccc2)C(=O)C1C1(O)CCCC1` (stereo not given) was tested, and the Potency was > 25.6 µM (inactive).
With `CCn1c(SCC(=O)Nc2nc3ccc(OC)cc3s2)nnc1-c1ccoc1C` the Potency was > 57 µM (inactive).
With `Cc1ccsc1C(=O)OCC(=O)c1cc(C)n(CC2CCCO2)c1C` (stereo not given) the Potency was 0.617 µM (active).
`O=C1CCC(C(=O)Nc2ccc(OC(F)F)cc2)N1` (stereo not given) was tested, and the Potency was > 57 µM (inactive).

— PubChem BioAssay AID361 (National Center for Advancing Translational Sciences (NCATS), 2006)
Potency is the fitted concentration of half-maximal effect.
